Sfp PPTase inh: Sfp phosphopantetheinyl transferase inhibition. 310,000 compounds, 3.5% hits. Potency, µM, without a hit: largest response in the series, negative = inhibition, usual class: inhibitors. Biochemical Sfp PPTase activity, qHTS;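 also: the enzyme is Sfp with the accession as filed and its product quenches rhodamine fluorescence; 0% = enzyme reaction without inhibitor and -100% = no enzyme wells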
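After 15 min at room temperature with compound, 15 nM Sfp received 5 uM rhodamine-CoA plus 12.5 uM BHQ-2-ybbR (50 mM Hepes pH 7.6, 10 mM MgCl2). Rate came from the fluorescence difference over 30 min, ex 525/em 598 nm.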
RORg inh: blocks mouse ROR gamma transcriptional activity; Potency, µM (top dose mostly 53.6 µM), for the others: at the top dose activity change, negative = inhibition, hits mostly inhibitors; Drosophila S2 Gal4-RORgamma UAS-luciferase reporter, 20 h; AID 2551; 310,000 compounds, 5.4% hits; P51450; also: % is scaled to controls: 0 for no effect and ±100 for the full control effect; nearly all actives have a fitted effect of over 60% in size
Target sequence (P51450 whole entry, looked up, the tested form may be a part): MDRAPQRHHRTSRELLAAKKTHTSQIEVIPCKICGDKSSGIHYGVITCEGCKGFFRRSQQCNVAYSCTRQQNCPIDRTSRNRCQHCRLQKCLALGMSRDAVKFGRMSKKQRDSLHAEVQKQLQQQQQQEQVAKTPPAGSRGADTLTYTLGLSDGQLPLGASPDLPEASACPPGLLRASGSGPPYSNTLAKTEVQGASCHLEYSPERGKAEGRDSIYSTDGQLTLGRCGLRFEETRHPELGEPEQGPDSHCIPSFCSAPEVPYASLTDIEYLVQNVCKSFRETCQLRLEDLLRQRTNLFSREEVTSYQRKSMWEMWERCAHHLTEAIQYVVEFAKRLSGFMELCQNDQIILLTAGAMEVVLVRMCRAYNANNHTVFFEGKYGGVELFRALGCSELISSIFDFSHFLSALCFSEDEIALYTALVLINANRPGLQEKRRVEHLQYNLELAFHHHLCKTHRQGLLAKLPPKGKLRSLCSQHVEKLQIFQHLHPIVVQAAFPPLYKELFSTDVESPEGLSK
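Schneider cells (Drosophila), stable Gal4 DBD–ROR gamma + UAS-luc; 1 hr cmpd preincubation; Cu2+ induction 700 uM final; 20 hr ambient; luminescence.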
PINK1 modulator: changes PINK1 expression; PINK1 immunofluorescence, high-content cytometry, 24 h; Potency, µM (titrated, usually from 76.6 µM), for the others: at the top dose activation (PINK1 increase), hits mostly activators; 410,000 compounds, 0.2% hits; active = well fitted activation curve with a large enough effect; inconclusive = small, poorly fitted or top-dose-only effect; cell line not stated here; also: % of control where 0% means no effect; nearly all actives have a fitted effect of over 65% in size
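Readout is PINK1 immunofluorescence, quantified alongside mitochondrial, cell and nuclear markers by laser-scanning microplate cytometry. Cells from a stable line were exposed to compound titrations (5 concentrations) for 24 hours, with CCCP controls.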
VP16 counter: inhibits Gal4-VP16 luciferase reporter, ROR gamma counter-screen; Drosophila S2 Gal4-VP16 UAS-luciferase, luminescence, 20 h; Potency, µM (doses to about 53.6 µM), for inactives: at the top dose activity, negative = inhibition, actives largely listed as inhibitors; 310,000 compounds, 3.5% hits;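 also: Gal4-VP16 expression switched on by copper sulfate through the metallothionein promoter; % is scaled to controls: 0 for no effect and ±100 for the full control effect; nearly all actives have a fitted effect of over 50% in size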
ClpP mod: qHTS Assay for Activators of ClpP. ATP-dependent Clp protease proteolytic subunit (Bacillus subtilis (strain 168)), P80244. purified B. subtilis ClpP, FRET peptide cleavage, 20 min. Potency, µM (series often up to 57.5 µM), without a hit: at the highest dose activity change, negative = active. 340,000 compounds, 1.9% hits. AID 651965, 2013; active = well fitted falling curve with a large enough effect; inconclusive = small, poorly fitted or top-dose-only effect; inactive = no such curve, though single readings can be large or run the other way; also: the source files actives as falling curves though it sought activators and does not explain the sign; nearly all actives have a fitted effect of over 65% in size
Target sequence (P80244 whole entry, looked up): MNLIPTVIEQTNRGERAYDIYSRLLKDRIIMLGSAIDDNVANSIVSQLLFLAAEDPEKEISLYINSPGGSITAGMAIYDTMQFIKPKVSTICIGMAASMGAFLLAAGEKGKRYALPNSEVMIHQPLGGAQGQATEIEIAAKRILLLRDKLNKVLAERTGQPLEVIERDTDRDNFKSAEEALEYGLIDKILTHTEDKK
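FRET quenching reversal measured ClpP activation: 10 microg/mL B. subtilis ClpP at pH 8 with the FRET-FV decapeptide, read at 430 nm after 320 nm excitation. The 20-min minus 0-min signal was scaled between DMSO/no-enzyme wells and ADEP (5.8 microM final).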
Epigenetic derep: epigenetic control regulation, reporter derepression; 280,000 compounds, 0.2% hits; AID 1865; murine LDR cells, GFP reporter derepression, 30 h; Potency, µM (highest dose often 53.9 µM), without a hit: at the top dose GFP activation, most hits filed as activators; also: % of control where 0% means no effect; nearly all actives have a fitted effect of over 60% in size
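In this reporter-derepression format, murine cells bearing a silenced integrated CMV-GFP locus incubate with test compound (30 h, 37 C), then are washed and imaged; fluorescent objects of 20–120 um count as induced cells.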
An asterisk follows results filed as active; ? = inconclusive; / = no result given; [ ] = dose if it differs, or a comment. This is a sample that favours compounds with a hit; in the whole collection about 8.1% have one here. Unless noted, calls follow the shape of the dose curve; as a rule, active = well fitted curve in the direction sought with a large enough effect; inconclusive = small, poorly fitted or top-dose-only effect, or another doubt; inactive = no such curve, though single readings can be large; an effect the other way counts as inactive or inconclusive. Potency is read from the fitted curve at half-maximal effect.

SMILES	Sfp PPTase inh	RORg inh	PINK1 modulator	VP16 counter	ClpP mod	Epigenetic derep
CNC(=S)N/N=C/c1ccc(-c2cccc(C(=O)O)c2)o1	?	7.08µM*	-1.5%	?	/	1.4%
COc1ccc(C(=S)N2CCOCC2)cc1OC(=O)c1ccc([N+](=O)[O-])cc1	50.1µM*	0.5%	2.1%	5.8%	/	/
Cc1ccc(N2C=Nc3ccc(C)c4nc(C)cc2c34)cc1	-12.3%	-17.1%	2.2%	14.9%	22.4µM*	-3.0%
N=C1/C(=C/c2cccs2)C(=O)N=C2SN=C(SCc3ccccc3)N12	4.0%	40.9%	?	18.2%	-0.8%	-1.1%
O=C(N/N=C/c1ccccn1)c1ccc(Br)o1	17.8µM*	12.6µM*	0.0%	?	-2.3%	-1.1%
COc1ccc(NC(=O)c2cc(S(=O)(=O)N3CCCCC3)cn2C)cc1Cl	/	/	9.8%	/	-0.3%	5.9%
Fc1ccccc1CN(CCN1CCOCC1)C(=S)Nc1ccccc1Cl	3.5%	?	-0.2%	?	/	1.1%
COc1cccc(NC(=O)CCC(=O)N2Cc3ccccc3Oc3ncccc32)c1	/	/	0.2%	/	-4.9%	6.3%
Cc1ccc(N(CC(=O)Nc2ccc(-c3nc4ccc(C)cc4s3)cc2)S(C)(=O)=O)cc1	7.7%	-42.8%	2.7%	-6.1%	11.2µM*	-2.1%
Cc1ccc(OCC(=O)OC2=C(C(=O)c3ccccc3)N(C)S(=O)(=O)c3ccccc32)cc1	/	/	3.1%	/	-16.1%	1.9%
Cc1ccc(-n2[nH]c(C)c(C=NC34CN5CN(CN(C5)C3)C4)c2=O)cc1C	15.8%	-26.9%	1.8%	5.3%	-2.4%	-1.6%
CO/N=C(\N)c1nonc1N	20.1%	-1.0%	0.3%	9.6%	/	-0.1%
S=C(NCCCN(Cc1ccc(Cl)cc1)c1ccc(Br)cn1)NCc1ccc2nc[nH]c2c1	/	/	0.7%	/	-6.8%	/
N#Cc1ccc(-c2ccccc2)nc1Sc1ccc(F)cc1	8.4%	-4.6%	?	-11.3%	-11.7%	-2.1%
CCCN1C(=O)S/C(=C\c2ccc(N3CCOCC3)cc2C)C1=O	0.1%	-21.5%	/	-9.3%	/	0.0%
S=c1[nH]nc(COc2cccc(Cl)c2)n1Cc1ccccc1	13.5%	1.41µM*	2.1%	?	/	1.1%
Oc1ccc(C2C[C@H]3CC[C@@H]2C3)cc1O (stereo partly drawn)	22.4µM*	?	10.4%	?	2.2%	/
CCOc1ccc(CN2CCNC(=O)C2CC(=O)NCCc2ccccn2)cc1 (stereo not drawn)	-8.8%	-16.2%	0.3%	15.1%	/	1.1%
Cc1ccccc1CNC(=O)Cn1nc(C)c2nn(-c3ccc(Cl)cc3)c(C)c2c1=O	/	/	1.1%	/	-14.0%	0.5%
CC(/C=C/c1ccco1)=N\NC(=O)c1cccc(Cl)c1	?	3.98µM*	-0.1%	3.55µM*	-2.6%	0.0%
CCN(CC)c1ccc(/C=C/c2sc3ccccc3[n+]2CCCCI)cc1	/	/	31.6µM*	/	1.3%	/
CCSc1ccccc1C(=O)Nc1cc(OC)c(OC)c(OC)c1	15.8µM*	-3.1%	-0.7%	2.1%	/	-0.8%
Cc1ccc(C(=O)N(Cc2cc3cccc(C)c3nc2N2CCC(O)CC2)C2CC2)cc1	/	/	1.1%	/	/	/
Cc1[nH]c2ccccc2c1C(=O)CN(C)c1ccccc1	/	/	0.4%	/	0.6%	/
O=C(N/N=C/c1cc(Br)c(Br)o1)c1cc2ccccc2o1	-11.8%	5.01µM*	8.9%	6.31µM*	-14.5%	/
SMILES	Sfp PPTase inh	RORg inh	PINK1 modulator	VP16 counter	ClpP mod	Epigenetic derep
CNC(=O)c1[nH]cnc1C(=O)Nc1cccc(OC)c1	-23.8%	7.08µM*	4.0%	14.1µM*	-0.7%	-1.0%
O=C(C=Cc1ccccc1)NCCNC(=O)C=Cc1ccccc1	/	/	-3.4%	/	1.0%	/
Cc1ccc(S(=O)(=O)NC2(C(=O)O)CCCCC2)cc1	23.9%	6.2%	-0.8%	6.8%	0.0%	4.9%
C=CC(=O)Nc1sc2c(c1C(N)=O)CCCC2	/	/	7.2%	/	0.1%	/
Cc1ccc2nc(NC(=O)CSCC(=O)OCC(=O)c3ccc(Br)cc3)sc2c1	5.6%	3.16µM*	3.0%	3.16µM*	-2.0%	0.0%
Cc1ccc2c(c1C)OC(=O)CC2(C)C	-7.9%	-28.0%	1.6%	2.2%	31.6µM*	-1.9%
COc1cccc(N2CC(NC(=O)C(c3ccccc3)c3ccccc3)CC2=O)c1 (stereo not drawn)	/	/	1.2%	/	-3.2%	5.0%
CCN(c1cccc(C)c1)S(=O)(=O)c1nnc(NC(=O)c2ccccc2Cl)s1	/	/	-1.2%	/	-1.0%	1.4%
O=C(Cc1ccc2ccccc2c1)NO	/	/	1.7%	/	1.7%	/
O=C(N/N=C/c1cccs1)c1ccc2ncccc2c1	15.0%	11.2µM*	6.0%	?	-3.5%	2.3%
CCOc1cc2[nH]c(=S)n(C(C)C)c(=O)c2cc1OCC	1.4%	2µM*	6.7%	7.08µM*	1.2%	-1.0%
Cc1nn(C)c(C(=O)N/N=C/c2ccncc2)c1Cl	10.9%	-15.1%	2.4%	0.0%	0.7%	/
Cc1nn(Cc2ccc(C(=O)Nc3nccs3)cc2)c(C)c1Cl	-24.0%	12.6µM*	9.6%	?	7.3%	-0.7%
O=C(NCC12CC3CC(CC(C3)C1)C2)c1nn2c(c1Cl)NC(c1ccco1)CC2C(F)(F)F (stereo not drawn)	-19.7%	?	4.6%	14.1µM*	0.1%	?
CN1CCN2c3ccccc3CC3(C(=O)OC(C)(C)OC3=O)C2C1 (stereo not drawn)	/	/	1.1%	/	-2.9%	/
CNC(=S)NNC(=O)Cc1ccc(OC)cc1	15.0%	-3.5%	-2.1%	6.6%	28.2µM*	1.6%
O=C(N/N=C/C=C/c1ccco1)c1ccccc1Cl	39.8µM*	?	0.3%	-29.8%	/	13.2%
O=C(Nc1nccs1)[C@@H]1CC=C[C@@H]2CCN(Cc3ccc(Cl)c(Cl)c3)C(=O)[C@@H]21	/	/	/	/	-1.0%	/
COc1ccc(-c2cc3nccc(-c4cc(Cl)c(C)cc4O)n3n2)cc1	/	/	7.2%	/	29.5%	-1.1%
CCOc1ccc2[nH]c3c(=O)n(CCc4ccc(OC)cc4)cnc3c2c1	?	9.0%	8.1%	0.8%	/	25.1µM*
COc1cc(NC(=O)c2ccc(-n3cnc4cccnc43)cc2)cc(OC)c1	/	/	1.0%	/	-23.7%	12.5%
CSc1nc(-c2ccccc2)c(-c2ccccc2)[nH]1	11.4%	12.3%	2.0%	-11.6%	15.8µM*	-2.3%

Screens as filed in PubChem BioAssay.
